Test results as given in PubChem BioAssay AID504329 (Southern Research Specialized Biocontainment Screening …, 2011).
Values joined by “and” are separate entries in the source; they are usually repeats but may differ in a detail not shown here. Equal values may be shown once. Screen size: about 340,000 compounds; about 1,000 (0.29%) were called active. Rule as the data show it: inconclusive = inhibition above about 27% without an active follow-up result; inactive = below that. These entries were drawn from the full list. Entries with a potency or affinity are not part of this list.

Test: H1N1 influenza NS1A inhibitors, functional cell based assay (AID 504329)
Conditions: percent inhibition, at 12.5 µM, active compounds read high
With `N#Cc1cc(-c2cccc(Cl)c2)c[nH]c1=O` the inhibition was 3.18% (inactive). With `Cc1ccc(C(=O)Nc2cccc(C(=O)NCc3ccco3)c2)cc1` the inhibition was 0.66% (inactive). In the case of `COc1ccc(C(=O)NCCSCc2cccc(Cl)c2)cc1OC`, the inhibition is reported as -9.42% (inactive). In the case of `O=C(CCN1CCN(c2ccc(F)cc2)CC1)Nc1ccc(F)cc1`, the inhibition is reported as 8.96% (inactive). With `CC(C)(C)c1cc(C(=O)N2CCc3ccccc32)ccn1` the inhibition was -21.7% (inactive). With `CC(=O)Nc1sc(C)c(C)c1C(=O)OCC(=O)NC(C)c1ccccc1` (stereo not given) the inhibition was -5.54% (inactive). In the case of `Cc1ccc(S(=O)(=O)Nc2nc3ccccc3nc2NCC2CCCO2)cc1C` (stereo not given), the inhibition is reported as -0.91% (inactive). In the case of `O=C1CC(c2ccc(O)cc2)Oc2cc(O)ccc21` (stereo not given), the inhibition is reported as -6.8% (inactive). In the case of `O=C(COc1ccccc1)N[C@@H]1c2ccccc2CC[C@H]1OCc1ccccc1`, the inhibition is reported as -3.28% (inactive). With `COc1cc(OC)c2c(-c3ccccc3)cc(=O)oc2c1C(CCN1CCCC(C)C1)c1ccc2c(c1)OCO2` (stereo not given) the inhibition was 17.6% (inactive). In the case of `COc1ccc(C(CCN2CCCCC2)c2c(OC)cc(OC)c3c(-c4ccccc4)cc(=O)oc23)cc1` (stereo not given), the inhibition is reported as 3.17% (inactive). With `CCN(CC)CCC(c1ccc2c(c1)OCO2)c1c(OC)cc(OC)c2c(-c3ccccc3)cc(=O)oc12` (stereo not given) the inhibition was 15.2% (inactive). In the case of `COc1cc(OC)c2c(-c3ccccc3)cc(=O)oc2c1C(CCN1CCOCC1)c1ccc(N(C)C)cc1` (stereo not given), the inhibition is reported as 9.77% (inactive). With `CCN(CC)CCC(c1cc(OC)c(OC)c(OC)c1)c1c(OC)cc(OC)c2c(-c3ccccc3)cc(=O)oc12` (stereo not given) the inhibition was -1.61% (inactive). In the case of `COc1ccc(C(CCN2CCCC(C)C2)c2c(OC)cc(OC)c3c(-c4ccccc4)cc(=O)oc23)cc1` (stereo not given), the inhibition is reported as 10.3% (inactive). In the case of `O=C(NCCc1ccccn1)c1ccc(NS(=O)(=O)c2ccc(F)cc2)cc1`, the inhibition is reported as -1.36% (inactive). With `COc1cccc(OCC(=O)NNC(=O)c2ccc3ccccc3c2O)c1` the inhibition was 3.46% (inactive). In the case of `CS(=O)(=O)N1N=C(c2ccco2)CC1c1ccco1` (stereo not given), the inhibition is reported as 0.65% (inactive). For `CC(NC(=O)CN(c1cccc(C(F)(F)F)c1)S(=O)(=O)c1ccc(Cl)c([N+](=O)[O-])c1)c1ccccc1` (stereo not given), the inhibition was -1.19% (inactive). For `N#Cc1ccc(C(=O)Nc2cccc3ccccc23)c(F)c1`, the inhibition was 4.06% (inactive). In the case of `CN1C(N)=NC(=O)/C1=C/c1ccc(OC(F)(F)F)cc1`, the inhibition is reported as -2.53% (inactive). For `CCOC(=O)c1ccccc1NC(=O)CN(c1ccccc1OCC)S(C)(=O)=O`, the inhibition was 0.08% (inactive). For `Cc1ccc(NC(=O)C2CCN(S(=O)(=O)c3ccc(C(C)(C)C)cc3)CC2)cc1S(=O)(=O)N1CCOCC1`, the inhibition was -3.38% (inactive). In the case of `CCCN(CCC)S(=O)(=O)c1ccc(NS(C)(=O)=O)cc1`, the inhibition is reported as -0.06% (inactive). In the case of `COC(=O)c1cccc(NS(=O)(=O)c2cccs2)c1C`, the inhibition is reported as 1.41% (inactive). For `Cc1ccccc1NC1=C/C(=N\S(=O)(=O)c2ccc(C(=O)O)cc2)c2ccccc2C1=O`, the inhibition was 4.65% (inactive). With `COC(=O)c1ccccc1NC(=O)c1cccs1` the inhibition was 11.6% (inactive). With `COC(=O)c1cc(NS(=O)(=O)c2cccs2)cc(NS(=O)(=O)c2cccs2)c1` the inhibition was -13.7% (inactive). With `Cc1ccc(Cl)cc1NC1=C/C(=N\S(=O)(=O)c2cccs2)c2ccccc2C1=O` the inhibition was 17.4% (inactive) and 16.6% (inactive). For `O=C(O)c1ccc(S(=O)(=O)/N=C2\C=C(Nc3ccccc3F)C(=O)c3ccccc32)cc1`, the inhibition was 14.7% (inactive). For `COc1ccccc1S(=O)(=O)Cc1ccc(C(=O)N2CCN(c3ccc(C)cc3)C(C)C2)o1` (stereo not given), the inhibition was 9.7% (inactive). For `CC(C)COC(=O)c1ccccc1C(=O)OCC(C)C`, the inhibition was 2.41% (inactive). With `COC(=O)c1ccc2c(c1O)C(=O)c1ccccc1C2=O` the inhibition was 4.41% (inactive). In the case of `CCN(CC)c1ccc(O)c(C=Nc2ccc(C)c(C)c2)c1`, the inhibition is reported as -19.5% (inactive). With `COc1ccc2c(O)c(-c3c(C)cc(C)cc3C)c(=O)[nH]c2c1` the inhibition was 10.4% (inactive). In the case of `COc1ccc(/C=C(/NC(=O)c2ccco2)C(=O)Nc2ccc(C(=O)O)cc2)cc1`, the inhibition is reported as -7.59% (inactive). For `COC(CNC(=O)c1ccc(N2CCc3ccccc32)c([N+](=O)[O-])c1)OC`, the inhibition was 10.7% (inactive). In the case of `O=C(O)c1ccc(N2CCc3ccccc32)c([N+](=O)[O-])c1`, the inhibition is reported as 4.7% (inactive). With `COCC(COS(N)(=O)=O)C(C)C` (stereo not given) the inhibition was 9.46% (inactive). In the case of `CCc1nc(N2CCN(C(=O)c3ccccc3)CC2)c2c3c(sc2n1)CCCC3`, the inhibition is reported as 2.27% (inactive). In the case of `Cc1c2ccccc2cc[n+]1CCCS(=O)(=O)[O-]`, the inhibition is reported as 5.16% (inactive). For `CCOc1ccc(C(=O)Nc2ncn[nH]2)cc1`, the inhibition was -3.3% (inactive). For `CCC(CO)Oc1cc(NCc2ccccc2)c2ncn(C(C)C)c2c1` (stereo not given), the inhibition was 3.05% (inactive). In the case of `COc1cc(NCc2ccccc2)c2ncn(C(C)C)c2c1`, the inhibition is reported as 0.83% (inactive). In the case of `Cc1ccc2c(c1)c(N=Nc1cccc(C(=O)O)c1)c(O)n2C`, the inhibition is reported as -0.45% (inactive). In the case of `CC(=O)Nc1nonc1NC(=O)COc1ccccc1`, the inhibition is reported as -0.08% (inactive). With `CCC(C)[C@H](NC(=O)[C@@H]1Cc2c([nH]c3ccccc23)C2c3ccccc3C(=O)N21)C(=O)NCC1CCCO1` (stereo not given in full) the inhibition was 0.06% (inactive). For `C=CCOC(=O)C1=C(C)Nc2nc3ccccc3n2C1c1ccncc1` (stereo not given), the inhibition was -21.4% (inactive). With `O=C(CN1CCOCC1)N/N=C/c1c(O)ccc2ccccc12` the inhibition was 14.4% (inactive). For `O=C(CN1CCCc2ccccc21)N/N=C/c1c(O)ccc2ccccc12`, the inhibition was -3.7% (inactive). With `Cc1cccc(/C=N/NC(=O)CN2CCCCCCC2)c1` the inhibition was 5.95% (inactive). With `Cc1ccc2cc(/C=N/NC(=O)CN3CCCCC3)c(Cl)nc2c1` the inhibition was 1.44% (inactive). For `COc1cc2oc3ccccc3c2cc1N(CC(=O)N(C)C)S(=O)(=O)c1ccc(C)cc1`, the inhibition was 1.98% (inactive). For `CCCCc1nnc(NC(=O)c2ccc(OCc3c(C)noc3C)cc2)s1`, the inhibition was 3.77% (inactive). For `CCOC(=O)N1CCN(C(=O)c2ccc3c(Cl)c4c(nc3c2)CCCC4)CC1`, the inhibition was -2.68% (inactive). With `CSCC[C@H](NC(=O)OC(C)(C)C)C(=O)N1CCC(C(=O)N[C@@H](C)C(=O)NC(C)c2ccccc2)CC1` (stereo not given in full) the inhibition was 4.49% (inactive). With `CCc1ccc(CN(C)C(=O)c2ccc3c(=O)n4c(nc3c2)CCC4)cc1` the inhibition was -7.99% (inactive). For `COc1cccc2c1C(=O)c1c(O)c3c(c(O)c1C2=O)CC(O)(C(C)=O)CC3OC1CC(O)C(O)C(C)O1` (stereo not given), the inhibition was 20.6% (inactive). With `CCCCC(=O)OCC(=O)C1(O)Cc2c(O)c3c(c(O)c2C(OC2CC(NC(=O)C(F)(F)F)C(O)C(C)O2)C1)C(=O)c1c(OC)cccc1C3=O` (stereo not given) the inhibition was 14.4% (inactive). For `COc1cccc2c1C(=O)c1c(O)c3c(c(O)c1C2=O)C[C@](O)(C(C)=O)C[C@H]3O[C@@H]1C[C@@H](N)[C@@H](O)[C@@H](C)O1`, the inhibition was 24.5% (inactive). In the case of `COc1cccc2c1C(=O)c1c(O)c3c(c(O)c1C2=O)CC(O)(C(C)=O)CC3OC1CC(N(C)C)C(O)C(C)O1` (stereo not given), the inhibition is reported as 19.1% (inactive). With `COc1cccc2c1C(=O)c1c(O)c3c(c(O)c1C2=O)CC(O)(C(=O)CO)CC3OC1CC(N(C)C)C(O)C(C)O1` (stereo not given) the inhibition was 18.7% (inactive). With `C/C(=N\NC(=O)c1ccc(Cl)c(Cl)c1)c1cccc(NC(=O)C(C)C)c1` the inhibition was -0.88% (inactive). For `COc1cccc2c1C(=O)c1c(O)c3c(c(O)c1C2=O)C[C@@](O)(C(=O)CO)C[C@@H]3OC1CC(N)C(O)C(C)O1` (stereo not given in full), the inhibition was 15% (inactive). For `COc1cccc2c1C(=O)c1c(O)c3c(c(O)c1C2=O)C[C@@](O)(C(=O)CO)C[C@@H]3O[C@H]1C[C@H](N)[C@H](O)[C@H](C)O1`, the inhibition was 20.3% (inactive). With `COC(=O)CC1=C(C(=O)OC)C(c2ccc3c(c2)OCO3)C(C#N)=C(N)O1` (stereo not given) the inhibition was -5.88% (inactive). For `Cc1cc(C)c(NC(=O)c2ccc(CN3CCc4ccccc4C3)cc2)c(C)c1`, the inhibition was 12.4% (inactive). For `COc1ccccc1/C=C/C=C1\Oc2c(ccc(O)c2CN2CCN(CCO)CC2)C1=O`, the inhibition was 6.54% (inactive). In the case of `CC(C)n1cc(C#N)c(N)n1`, the inhibition is reported as -24.1% (inactive). For `Cc1ccc2c(CN3CCCCC3C)cc(=O)oc2c1C` (stereo not given), the inhibition was -6.02% (inactive). For `O=C(COC(=O)c1cccc(O)c1)Nc1ccc(Cl)cc1C(=O)c1ccccc1`, the inhibition was -7.75% (inactive). For `CSC1=NCCN1C(=O)c1c(-c2c(F)cccc2Cl)noc1C`, the inhibition was -23.1% (inactive). For `Cc1ccc(C2C(N)C(=O)N2c2ccc(C)cc2)cc1` (stereo not given), the inhibition was -20.6% (inactive). With `Cc1ccc(NC(=O)CN(C)C(=O)Cc2ccc(Cl)c(Cl)c2)cc1` the inhibition was 9.85% (inactive). With `Cc1ccc(S(=O)(=O)NNC(=O)c2cnn(-c3ccc(Cl)cc3)c2C(F)(F)F)cc1` the inhibition was -16.4% (inactive). With `Cc1cccc(C)c1NC(=O)CN(C)C(=O)c1cccc(S(=O)(=O)N2CCN(c3ccccc3)CC2)c1` the inhibition was 1.58% (inactive). For `NC1=NC(=O)/C(=C/C=C/c2cccs2)S1`, the inhibition was -14.1% (inactive). For `COc1ccc(/C=C/C=C2\N=C(SC)SC2=O)cc1`, the inhibition was 18% (inactive). For `CC(C)CCNC(=O)CCc1nnc2n(CCCOC(C)C)c(=O)c3ccccc3n12`, the inhibition was -5.28% (inactive). With `Cc1ccc(SCCN)cc1C` the inhibition was 8.4% (inactive). In the case of `O=C1CC(c2ccccc2)CN1` (stereo not given), the inhibition is reported as -20.7% (inactive). In the case of `COc1cc(CNC2CCC(C)C2)cc(OC)c1` (stereo not given), the inhibition is reported as 4.05% (inactive). In the case of `Cc1ccc(NC2=CC(=O)C(=O)c3ccccc32)cc1`, the inhibition is reported as 2.25% (inactive). With `Cc1ccc(SC2=C(Sc3ccc(C)cc3)C(=O)c3ccccc3C2=O)cc1` the inhibition was 4.19% (inactive). In the case of `NC(=O)CC(NC(=O)Cc1cccc2ccccc12)c1ccc(N2CCc3ccccc3C2)c([N+](=O)[O-])c1` (stereo not given), the inhibition is reported as 14.5% (inactive).
